Data: PubChem BioAssay (NCATS)
Inconclusive results are not listed. Active and inactive are the calls of the source. The call rests on the fitted dose curve; in most records, active means well fitted curve in the direction sought with a large enough effect; inconclusive means small, poorly fitted or top-dose-only effect, or another doubt; inactive means no such curve, though single readings can be large; an effect the other way counts as inactive or inconclusive.

Assays:
HaCat [1] = experiment: Cytotoxic Profiling of Annotated Libraries Using Quantitative High-Throughput Screening (AID 1296008); details: Five cell lines viability, CellTiter-Glo ATP luminescence, 48-72 h; max response: active compounds read low; further: nearly all actives have a fitted effect of over 60% in size; on max response: on the % scale 0 is the no-effect control and ±100 the full control effect
Summary of the method: (§1)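 Cells exposed to compounds for 48 or 72 hr at 37 degrees Celsius. Viability read as ATP-coupled luminescence with CellTiter-Glo after 10 min at room temperature.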

KB-3-1 = experiment: as above; details: Five cell lines viability, CellTiter-Glo ATP luminescence, 48-72 h; max response: active compounds read low
Summary of the method: as §1

NIH3T3 [2] = experiment: as above; details: Five cell lines viability, CellTiter-Glo ATP luminescence, 48-72 h; max response: active compounds read low
Summary of the method: as §1

HACAT [3] = experiment: qHTS assay to identify novel small-molecules to repurpose for Merkel cell carcinoma treatment (AID 1296009); details: MCC and control cell lines, CellTiter-Glo viability, 72 h; at 44.8 µM (top of the series) unless noted; further: nearly all actives have a fitted effect of over 60% in size
Summary of the method: (§2)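 CellTiter-Glo luminescence after 72 hr compound exposure at 37 degree celsius gave cell viability. Libraries NPC and MIPE were run as 8- and 11-point dose responses; RLUs normalized to DMSO (negative) and no-cell (cytotoxicity) controls.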

MCC-13 = experiment: as above; details: MCC and control cell lines, CellTiter-Glo viability, 72 h; series mostly up to 46 µM
Summary of the method: as §2

MCC-26 = experiment: as above; details: MCC and control cell lines, CellTiter-Glo viability, 72 h; series mostly up to 46 µM
Summary of the method: as §2

MKL-1 = experiment: as above; details: MCC and control cell lines, CellTiter-Glo viability, 72 h; series mostly up to 46 µM
Summary of the method: as §2

MKL-2 = experiment: as above; details: MCC and control cell lines, CellTiter-Glo viability, 72 h; series mostly up to 46 µM
Summary of the method: as §2

CRL-7250 = normal cell line; experiment: Cytotoxic Profiling of Annotated Libraries Using Quantitative High-Throughput Screening (AID 1296008); details: Five cell lines viability, CellTiter-Glo ATP luminescence, 48-72 h; max response: active compounds read low; further: nearly all actives have a fitted effect of over 60% in size; on max response: on the % scale 0 is the no-effect control and ±100 the full control effect
Summary of the method: as §1

UISO = experiment: qHTS assay to identify novel small-molecules to repurpose for Merkel cell carcinoma treatment (AID 1296009); details: MCC and control cell lines, CellTiter-Glo viability, 72 h; series mostly up to 46 µM; further: nearly all actives have a fitted effect of over 60% in size
Summary of the method: as §2

WaGa = experiment: as above; details: MCC and control cell lines, CellTiter-Glo viability, 72 h; series mostly up to 46 µM
Summary of the method: as §2

HEK293 = experiment: Cytotoxic Profiling of Annotated Libraries Using Quantitative High-Throughput Screening (AID 1296008); details: Five cell lines viability, CellTiter-Glo ATP luminescence, 48-72 h; max response: active compounds read low; further: nearly all actives have a fitted effect of over 60% in size; on max response: on the % scale 0 is the no-effect control and ±100 the full control effect
Summary of the method: as §1

C33A = experiment: Primary qHTS to identify gynecologic anti-cancer compounds using libraries of approved drugs and bioactive compounds (AID 1345084); details: Gynecologic cancer cell panel viability, ATPlite luminescence, 48 h; series mostly up to 57.5 µM; further: nearly all actives have a fitted effect of over 55% in size
Summary of the method: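 ATP-based viability (ATPlite), 1,000 cells/well, 16 h pre-incubation, 48 h compound at 37 C, 5% CO2, 15 min RT before read.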

NIH3T3 [4] = experiment: qHTS assay to identify novel small-molecules to repurpose for Merkel cell carcinoma treatment (AID 1296009); details: MCC and control cell lines, CellTiter-Glo viability, 72 h; at 44.8 µM (top of the series) unless noted; further: nearly all actives have a fitted effect of over 60% in size
Summary of the method: as §2

TAB109 = experiment: qHTS profiling for inhibitors of Plasmodium falciparum proliferation (AID 504749); further: nearly all actives have a fitted effect of over 60% in size; details: P. falciparum in erythrocytes, SYBR Green DNA, 72 h; series mostly up to 28.7 µM
Summary of the method: (§3)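 SYBR Green fluorescence (ex 485 nm, em 535 nm) reports parasite DNA after 72 h compound exposure of infected red cells at 0.3% parasitemia, 2.5% hematocrit; signal normalized to 0.29 uM artemisinin and vehicle wells.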

TAB113 = experiment: as above; details: P. falciparum in erythrocytes, SYBR Green DNA, 72 h; series mostly up to 28.7 µM
Summary of the method: as §3

TAB165 = experiment: as above; details: P. falciparum in erythrocytes, SYBR Green DNA, 72 h; series mostly up to 28.7 µM
Summary of the method: as §3

W2 = experiment: as above; details: P. falciparum in erythrocytes, SYBR Green DNA, 72 h; series mostly up to 28.7 µM
Summary of the method: as §3
Potency means the concentration at half of the fitted maximal effect.

O=[N+]([O-])c1cc([N+](=O)[O-])c2ccccc2c1
inactive: outcome (HaCat [1]) | max response (KB-3-1) -6.84% | max response (NIH3T3 [2]) 4.23% | outcome (HACAT [3]) inactive [at 92 µM] | Potency (MCC-13) | Potency (MCC-26) | Potency (MKL-1) | Potency (MKL-2)

C[C@H]1CCCC=CC2C[C@H](O)C[C@@H]2[C@H](O)C=CC(=O)O1 (stereo not given in full)
active: Potency (KB-3-1) 0.001 µM | Potency (NIH3T3 [2]) 1.05 µM
inactive: max response (CRL-7250) -95.9% | max response (HaCat [1]) -111% | Potency (MCC-13) | Potency (MKL-1) | Potency (MKL-2) | Potency (UISO) | Potency (WaGa)

O=[N+]([O-])c1c2ccccc2cc2ccccc12
inactive: max response (HEK293) -16% | max response (HaCat [1]) 3.41% | max response (KB-3-1) -16.7% | max response (NIH3T3 [2]) -10.2% | Potency (MCC-13) | Potency (C33A)
active: Potency (UISO) 42.8 µM

Nc1ccc(Cl)cc1N
inactive: max response (CRL-7250) -5.38% | max response (HaCat [1]) -38.9% | max response (KB-3-1) -2.75% | Potency (MCC-13) | Potency (MCC-26) | Potency (UISO)

C[C@](O)(COc1ccc(C#N)cc1)C(=O)Nc1ccc(C#N)c(C(F)(F)F)c1
inactive: max response (CRL-7250) -6.61% | outcome (HaCat [1]) | max response (KB-3-1) -23.6% | outcome (HACAT [3]) | Potency (MCC-13) | Potency (MCC-26) | Potency (MKL-1) | Potency (MKL-2) | Potency (UISO) | Potency (WaGa)

COCC1(CO)C(=O)C2CCN1CC2 (stereo not given)
inactive: max response (CRL-7250) -4.01% | outcome (HaCat [1]) | max response (KB-3-1) 3.43% | outcome (HACAT [3]) | Potency (MCC-13) | Potency (MCC-26)
active: Potency (MKL-1) 2.09 µM | Potency (WaGa) 1.32 µM

O=S(=O)(O)C(F)(F)C(F)(F)C(F)(F)C(F)(F)C(F)(F)C(F)(F)C(F)(F)C(F)(F)F
inactive: max response (CRL-7250) -8.73% | max response (HaCat [1]) 0.89% | max response (KB-3-1) -10.5% | outcome (NIH3T3 [2]) | Potency (MCC-13) | Potency (MCC-26) | Potency (MKL-1) | outcome (NIH3T3 [4]) inactive [at 92 µM] | Potency (UISO) | Potency (C33A)

CC(=O)[O][Hg][c]1ccccc1
active: Potency (TAB109) 4.47 µM | Potency (TAB113) 7.08 µM | Potency (TAB165) 4.47 µM | Potency (W2) 4.78 µM | Potency (CRL-7250) 4.22 µM | Potency (KB-3-1) 1.64 µM | Potency (MCC-13) 1.06 µM | Potency (MCC-26) 2.66 µM | Potency (MKL-2) 0.106 µM | Potency (UISO) 0.841 µM | Potency (WaGa) 0.473 µM | Potency (C33A) 5.62 µM

COc1nn(CSP(=S)(OC)OC)c(=O)s1
active: Potency (MKL-1) 24.3 µM | Potency (MKL-2) 24.3 µM | Potency (UISO) 38.6 µM
inactive: outcome (HaCat [1]) | max response (KB-3-1) -23.4% | max response (NIH3T3 [2]) -0.106% | outcome (HACAT [3]) inactive [at 92 µM] | Potency (C33A)

O=C(O)c1cc(Oc2ccc(C(F)(F)F)cc2Cl)ccc1[N+](=O)[O-]
inactive: max response (CRL-7250) -0.373% | max response (KB-3-1) -8.96% | Potency (MCC-13) | Potency (MCC-26) | Potency (MKL-1) | Potency (MKL-2) | Potency (UISO) | Potency (WaGa) | Potency (C33A)

CCCCOC(=O)c1ccccc1C(=O)OCc1ccccc1
inactive: max response (CRL-7250) -23.3% | max response (KB-3-1) -13.6% | max response (NIH3T3 [2]) -6.85% | Potency (MCC-13) | Potency (MCC-26) | Potency (MKL-1) | Potency (MKL-2) | Potency (UISO) | Potency (WaGa) | Potency (C33A)

Cc1c(C(=O)c2cccc3ccccc23)c2cccc3c2n1[C@H](CN1CCOCC1)CO3
active: Potency (CRL-7250) 20.9 µM | Potency (KB-3-1) 13.2 µM | Potency (MKL-1) 23.5 µM | Potency (MKL-2) 23.5 µM

O=S(=O)(CC1CS1)c1ccc(Oc2ccccc2)cc1 (stereo not given)
active: Potency (MKL-1) 23.5 µM | Potency (MKL-2) 16.6 µM | Potency (WaGa) 20.9 µM
inactive: max response (CRL-7250) -6.75% | max response (HaCat [1]) 3.29% | max response (KB-3-1) 0.22% | max response (NIH3T3 [2]) -6.16% | Potency (MCC-13) | Potency (MCC-26)
